In all, about 220,000 compounds went through this assay and about 2,600 (1.2%) were called active. Only a selection was taken, and actives are over-represented in it overall. Values without a mark were called inactive.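 Rule for the calls: active = activation above the mean of all tested compounds plus 3 SD, set per screening run (cut at about 8.8% in these data); inactive = the rest.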

This test deals with Wee1-like protein kinase (Homo sapiens) (UniProt P30291). In words: compounds stabilizing Wee1-luciferase fusion – cell-based, HeLa, Wee1K328M-luciferase, luminescence, primary screen (AID 1321).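 Note: cells exposed to compound for 20 h before luminescence read; 0% = DMSO alone and 100% = MG132 at 30 µM.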 The conditions noted are these: HeLa Luc-Wee1K328M stability, at 5 µM, stronger effect = higher value, 100% = proteasome inhibitor MG132 effect.
Consider `CCOC(=O)C1CCN(C(=O)C2CCN(S(=O)(=O)c3c(C)noc3C)CC2)CC1`, for which the reporter increase is -0.61%. Then `CN(CC(=O)Nc1ccc(F)cc1)CC(=O)Nc1ccc(Cl)c(S(=O)(=O)N2CCOCC2)c1`, with -2.59%; and `O=C(N/N=C/c1ccco1)c1ccc(NC(=O)C2CC2)cc1`, with 1.48%; and `CC(C)c1ccc(Nc2ncccc2C#N)cc1`, with 19.9% (active). Then `COc1ccccc1NC(=O)C1=C(C)Nc2nc3ccccc3n2C1c1cccs1` (stereo unspecified), with 5.69%. Then `COc1ccc(N2CCN(C(c3cc4ccc(C)cc4[nH]c3=O)c3nnnn3C3CCCC3)CC2)cc1` (stereo unspecified), with 0.68%; and `COc1ccc(-c2csc(NC3OC(=O)c4ccccc43)n2)cc1` (stereo unspecified), with 1.6%; and `CCn1c(=O)c([N+](=O)[O-])c(NCc2ccc3c(c2)OCO3)c2ccccc21`, with -2.11%.

As to `CCN1CCN(CC(=O)Nc2sc3c(c2C#N)CCC3)CC1`, the reporter increase is -0.82%. Then `Nc1nnc(SCn2nnc3ccccc3c2=O)s1`, with -0.04%.

On to `COc1ccc(NS(=O)(=O)c2ccc(Oc3c(C#N)cccc3C#N)cc2)cc1`, for which the reporter increase was -2.73%. Regarding `COc1ccc(-c2noc(-c3ccc(C)cc3)n2)cc1`, the reporter increase was -0.18%. Then `O=C(CSc1nnc2n1CCCN2)c1ccccc1`, with 1.24%; and `O=C(Nc1ccccc1)Nc1nc2ccccc2s1`, with 12.1% (active); and `O=C(NCc1ccccn1)Nc1ccc(F)cc1`, with 3.54%.

In the case of `O=[N+]([O-])c1cccc2ncccc12`, the reporter increase was -1.36%. Then `O=C(NNc1cc(Cl)cc(Cl)c1)c1c(F)cccc1Cl`, with 9.07% (active); and `COc1ccccc1-n1c(-c2cc(-c3ccco3)[nH]n2)n[nH]c1=S`, with 2.11%; and `Cc1ccc2c(N)c(C(=O)c3ccccc3)sc2n1`, with 3.2%.

As for `Cc1nnsc1C(=O)NCc1c(F)cccc1Cl`, the reporter increase was -2.45%. Then `O=C(NNc1ccccn1)c1ccc(Cl)nc1`, with -1.7%. Then `CC(C)S(=O)(=O)c1csc(NC(=O)Nc2ccc(Cl)cc2)c1Cl`, with 14.2% (active). For the compound `Oc1ccccc1/C=N/n1c(-c2cccs2)n[nH]c1=S`, the reporter increase was -3.64%.

In the case of `C=CCc1ccc(OCCOc2cccc(/C=N/n3cnnc3)c2)c(OC)c1`, the reporter increase was 0.6%. As to `CSc1nnc(-c2ccc(C(F)(F)F)cn2)o1`, the reporter increase was -1.5%. Then `O=C1CC2(CC(c3ccc(Cl)cc3)=NO2)C(=O)N1c1ccccc1` (stereo unspecified), with 0.07%.

Regarding `CN(C)S(=O)(=O)N1CCN(c2ccc([N+](=O)[O-])cc2)CC1`, the reporter increase was 6.3%. Then `COc1ccc(O)c(C(=O)c2cnc3c(c2)c(-c2ccc(F)cc2)c(C#N)c(=O)n3C)c1`, with 9.71% (active); and `CC1(c2ccccc2)CC(C)(C)N(C(=O)c2cc([N+](=O)[O-])cc([N+](=O)[O-])c2)c2ccccc21` (stereo unspecified), with -3.96%; and `NC1=NC(=O)C(Cc2cccc(Cl)c2)S1` (stereo unspecified), with -3.99%. Then `CCC(C)(C)NC(=O)C(c1ccccn1)N(C(=O)c1csnn1)c1ccccc1` (stereo unspecified), with 1.04%. Then `C/C(=N/NC(=O)CN1CCN(S(=O)(=O)c2ccc(Br)cc2)CC1)c1ccncc1`, with 0.47%; and `Cc1cc(C)c2nc(NC(=O)C3CCCO3)sc2c1` (stereo unspecified), with 9.43% (active). With `Cc1cc(O)c(NC(=O)c2ccc(C)c([N+](=O)[O-])c2)cc1C`, the reporter increase was 2.32%.

As to `COc1ccccc1N1CCN(C(=O)CSc2ncnc3c2cnn3-c2ccc(C)c(C)c2)CC1`, the reporter increase is 3.89%. `CCc1ccc(S(=O)(=O)Nc2ccc(C)c(NS(C)(=O)=O)c2)cc1`: the reporter increase is -2.18%.

With `CCn1c2ccccc2c2cc(NC(=O)COC(=O)c3ccccc3Br)ccc21`, the reporter increase is 1.86%. In the case of `COc1ccc(-c2noc(CN(C)S(=O)(=O)c3ccc(C)cc3)n2)cc1`, the reporter increase was -2.95%. Then `COc1ccc(-c2ccc(CNCCCN3CCOCC3)o2)cc1Cl`, with 8.92% (active).

In the case of `Cc1ccccc1Nc1nc(N)nc(CSc2ccccc2)n1`, the reporter increase is 5.12%. Consider `Cc1nc2cc(NC(=O)Nc3cccc(F)c3)ccc2n1C`, for which the reporter increase is -1.84%. Then `O=S(=O)(NCc1ccccn1)c1ccc(Br)s1`, with 9.46% (active). Then `O=C(CNCc1ccco1)Nc1cc(S(=O)(=O)N2CCOCC2)ccc1N1CCCC1`, with -2.01%. As for `O=C(c1[nH]ncc1-c1ccc(Cl)cc1)C1CO1` (stereo unspecified), the reporter increase is -0.11%. For the compound `O=C(O)CCCCc1nc2ccccc2s1`, the reporter increase was 1.81%. Then `CCn1c2ccccc2c2cc(NC(=O)COC(=O)c3cc(S(=O)(=O)N4CCCCC4)ccc3Cl)ccc21`, with 11.6% (active); and `CN(C)S(=O)(=O)c1cccc(-c2nn(-c3ccccc3)cc2/C=C2\SC(=S)N(CC(=O)O)C2=O)c1`, with -2.5%. Regarding `C/C=C/c1ccc(OCC(O)CN2CCCCCCC2)c(OC)c1` (stereo unspecified), the reporter increase is -0.18%.

As for `CCOc1ccc2nc(Nc3nc4ccc(NC(C)=O)cc4s3)sc2c1`, the reporter increase is 1.97%.

On to `CCOc1cc(C2C(C(=O)OC)=CN(C3CCCC3)C=C2C(=O)OC)cc(Br)c1O`, for which the reporter increase is 14.3% (active).

As to `CCOc1ccc(CNC(=O)C2CCC(=O)N2C2CCCC2)cc1OC` (stereo unspecified), the reporter increase was -2.75%.

Turning to `Cc1ccc(NC(=O)/C(=C\c2ccccc2)NC(=O)c2ccco2)cc1`, the reporter increase was 2.36%.

For `CCN(CC)C(=O)c1sc2nc(-c3ccccc3)ccc2c1N`, the reporter increase was 15.4% (active).

Regarding `COc1cc(/C=C2/C(=O)NN(c3ccc(F)cc3)C2=O)cc([N+](=O)[O-])c1O`, the reporter increase was -0.14%.

Take `Cc1ccc(CN(C)CC(=O)Nc2cccc([N+](=O)[O-])c2)o1`: the reporter increase was 8.93% (active).

On to `CCCc1nc(-c2cc3cc(C)ccc3[nH]c2=O)no1`, for which the reporter increase was -2.96%. Then `O=C1/C(=C/c2cccs2)SC(=S)N1C1CCS(=O)(=O)C1` (stereo unspecified), with 2.22%; and `COc1cccc(OCCOc2cccc(/C=N/n3cnnc3)c2)c1`, with 10.7% (active); and `Cc1ccc(OCC(=O)N/N=C/c2ccncc2)cc1`, with -0.52%. Then `Cc1ccc(S(=O)(=O)/N=C(/Nc2ccccn2)c2ccc(Cl)cc2)cc1`, with 11.1% (active); and `O=C(CN1CCOCC1)Nc1c(-c2ccccc2)c2cc(Br)ccc2[nH]c1=O`, with -2.5%; and `COC(=O)c1sc(SC)c(S(=O)(=O)C(C)C)c1N/N=C(\C#N)S(=O)(=O)c1ccccn1`, with 2.36%. On to `O=C(N/N=C/c1cccc([N+](=O)[O-])c1)c1ccncc1`, for which the reporter increase is 2.44%. Then `Cc1ccc(NC(=S)NC(=O)/C=C/c2ccc(Cl)cc2)cc1`, with 2.86%. Then `O=C1CC(Cc2ccc(Cl)cc2)C(=O)N1c1cc(Cl)ccn1` (stereo unspecified), with 2.19%; and `Cc1ccc(F)cc1NC(=O)N1CCCN(c2ccc(C(F)(F)F)cn2)CC1`, with -2.91%.

Regarding `COc1cc(C(F)(F)F)c(C(=O)N(C)c2ccc(Cl)cc2)cn1`, the reporter increase is -1.97%. In the case of `CCOC(=O)C1CCN(C(c2cc3cc(C)cc(C)c3[nH]c2=O)c2nnnn2C2CCCCC2)CC1` (stereo unspecified), the reporter increase is 1.1%. Then `O=C(NC(=O)c1ccccc1N1CCCCC1)Nc1ccc(Br)cc1`, with -1.56%; and `CCC(C)Cn1c(O)cc2nn(-c3nc4ccccc4s3)c(=O)c-2c1C` (stereo unspecified), with -4.96%; and `O=C(CSc1nnc(SCc2ccc(F)cc2)s1)Nc1ccc(C(=O)O)cc1`, with -1.55%. Then `O=C(c1c(Cl)cccc1Cl)N1CCN(c2cccc3[nH]ccc23)CC1`, with 0.73%. With `COc1ccccc1N1CCN(CCCCOc2ccc(F)cc2)CC1`, the reporter increase is 1.24%. `Cc1ccc(-c2nc3ccccc3[nH]2)cc1N`: the reporter increase was 0.78%.

As for `CC(CC(=O)Nc1cc(C(F)(F)F)ccc1Cl)c1ccccc1` (stereo unspecified), the reporter increase was -1.69%. As to `CCOC(=O)COc1ccc([N+](=O)[O-])cc1`, the reporter increase was -1.98%. Then `N#C/C(=C\c1ccc(-c2cccc([N+](=O)[O-])c2)o1)C(=O)NCCN1CCOCC1`, with 9.19% (active); and `COc1ccc(-n2ncc3c(N4CCCc5ccccc54)ncnc32)cc1`, with 3.61%. Regarding `CCCC(=O)Nc1nc2ccc(NC(=O)c3c(F)c(F)c(OC)c(F)c3F)cc2s1`, the reporter increase was 10.8% (active). Then `CCOc1ccc(N2C(=O)CC(N(O)c3ccccc3)C2=O)cc1` (stereo unspecified), with 7.01%; and `CN(CC(O)COc1ccc(S(=O)(=O)N2CCOCC2)cc1Cl)C1CCCCC1` (stereo unspecified), with -3.05%; and `CN(C)S(=O)(=O)c1cc(NC(=O)CN2C(=O)NC3(CCCc4ccccc43)C2=O)ccc1Cl` (stereo unspecified), with -2.38%.

On to `O=C(/C=C/Sc1ncn[nH]1)c1ccc(Cl)cc1`, for which the reporter increase was 9.14% (active). Turning to `CCS(=O)(=O)N1CCC(C(=O)N2CCN(c3ccccc3)CC2)CC1`, the reporter increase was -1.23%. With `O=C(Nc1ccccc1)N1CCN(Cc2ccccc2)CC1`, the reporter increase was 4.02%. Then `O=C(Nc1nc2ccccc2s1)c1ccc2c(c1)OCO2`, with -1.51%; and `CC(=O)NCc1ccc(S(=O)(=O)NC2CCN(Cc3ccccc3)CC2)cc1`, with 0.4%. Turning to `CC(=O)N1CCC(N(C(=O)Nc2ccc(Cl)cc2)C(C)C)CC1`, the reporter increase is -1.37%. Then `CC(C)(C)c1ccc(C(=O)NCc2nnc(SCC(=O)N3CCCc4ccccc43)n2-c2ccccc2)cc1`, with 9.34% (active); and `Cc1ccc(Nc2nc(N)nc(CN3CCN(Cc4ccccc4)CC3)n2)cc1Cl`, with 4.72%. Then `CN(Cc1nc(-c2cnccn2)no1)Cc1n[nH]c2c1CCCCC2`, with -0.67%; and `COc1ccc(Br)cc1/C=N/NC(=O)c1cccc(S(=O)(=O)N2CCOCC2)c1`, with 8.21%; and `O=C1NC(=Nc2ccc(Cl)cc2)SC1Cc1cccc(Cl)c1Cl` (stereo unspecified), with -1.02%.

As for `CC(C)c1ccc(C(=O)NCCCc2ccccc2)cc1`, the reporter increase is -2.16%. Regarding `COc1cccc(-c2nc3cc(C)ccc3o2)c1`, the reporter increase is 1.41%. Then `COc1ccc2nc(Nc3nc4cc5c(cc4s3)OCCO5)sc2c1`, with 0.78%; and `CC(C)Oc1ccc(C(=O)Nc2cc(=O)n(C)c(=O)n2C)cc1`, with 11% (active); and `Cc1cccc(OCC(=O)Nc2ccccc2F)c1`, with 12.9% (active). Then `CC(=O)N1CC[n+]2c(-c3ccc([N+](=O)[O-])cc3)csc21`, with -3.06%; and `Cc1[nH]c2ccccc2c1SCC(=O)Nc1nccs1`, with -4.02%; and `CC(C)Oc1ccc(C(=O)NC(C)(C)CO)cc1`, with -0.33%.

Source of the values: PubChem BioAssay AID1321 (The Scripps Research Institute Molecular Screening Center, 2008).
